Test results as given in PubChem BioAssay.
Activity calls are given as the source filed them.

Columns and labels:
[1] = test system: Human papillomavirus type 1a protein E7 (residues 44-93); test: small molecules binding HPV E7 44-93 – biochemical, small-molecule microarray, residues 44-93, 635 nm fluorescence, primary screen (AID 1108); details: fluorescence 635 nm, higher = more signal;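 further: E7 fragment applied at 1 µg/mL in TBST for 1 h at 4 C; score combines spot fluorescence with its signal to noise ratio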
[2] = hepatitis C replication reporter changes, two-sided – Huh7 cells, luciferase reporter, HCV replication inhibitor project, primary screen (AID 1109); details: Huh7 HCV replicon luciferase reporter, 48 h; higher = more signal;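 further: huh7 hepatoma cells harbouring a luciferase neomycin HCV replicon reporter; luciferase luminescence as measure of HCV replicon replication; test concentration not given here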
[3] = target: Left-right determination factor 2 (Homo sapiens) (UniProt O00292); test: small molecules binding LEFTY2 protein – biochemical, small-molecule microarray, 635 nm fluorescence scan, primary screen (AID 1110); details: higher = more signal
[4] = target: Calmodulin-1 (Homo sapiens) (UniProt P0DP23); test: small molecules binding calmodulin-1 with EGTA – biochemical, small-molecule microarray, Cy5-labelled CALM1, profiling panel (AID 1111); details: Cy5-CALM1 binding fluorescence, higher = more signal;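 further: labelled calmodulin applied in Tris saline Tween buffer holding calcium plus EGTA and DTT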
[5] = target: Calmodulin-1 (Homo sapiens) (UniProt P0DP23); test: small molecules binding Ca-loaded calmodulin-1 – biochemical, small-molecule microarray, Cy5-labelled CALM1, plus calcium, artefact control for SMM control-protein annotation, profiling panel (AID 1112); details: Cy5-CALM1 binding fluorescence, higher = more signal;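 further: score merges spot fluorescence with signal to noise from triplicate slides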
[6] = probe aWnt5a binding to arrayed compounds – biochemical, biotinylated probe, 635/667 nm fluorescence, primary screen (AID 1113); details: small-molecule microarray, higher = more signal;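 further: score merges 667 nm fluorescence intensity with signal-to-noise per printed feature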
[7] = probe aShh binding to arrayed compounds – biochemical, biotinylated probe, 635/667 nm fluorescence, primary screen (AID 1114); details: small-molecule microarray, higher = more signal;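 further: probe is biotin-labelled aShh protein from a stem cell growth factor screen; measures binding of labelled protein to compounds printed on the slide; score merges feature fluorescence at 667 nm with signal-to-noise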
[8] = probe aNog binding to arrayed compounds – biochemical, biotinylated probe, 635/667 nm fluorescence, primary screen (AID 1115); details: small-molecule microarray, higher = more signal;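 further: probe is biotinylated aNog protein used at 0.15 µg/mL for 1 h at 4 C; z-score combines 667 nm fluorescence of each spot with its signal to noise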
[9] = target: Torsin-1A-interacting protein 1 (Homo sapiens) (UniProt Q5JTV8); test: compound microarray binding of lysate hLAP1 – cell lysate, small-molecule microarray, COS7 lysate, 635/667 nm fluorescence, primary screen (AID 1116); details: 635 nm fluorescence, higher = more signal
[10] = target: Alpha-bungarotoxin (Bungarus multicinctus) (UniProt P60615); test: compounds binding labelled alpha-BTX control protein – biochemical, small-molecule microarray, Alexa647 label, 635/667 nm fluorescence, artefact control for SMM control protein annotation, profiling panel (AID 1117); details: alpha-BTX-A647 binding fluorescence, higher = more signal
Albumin (Bos taurus) = Albumin (Bos taurus) (UniProt P02769); test: compounds binding labelled BSA control protein – biochemical, small-molecule microarray, Alexa647 label, 635/667 nm fluorescence, artefact control for SMM control protein annotation, profiling panel (AID 1118); details: BSA-A647 binding, fluorescence 635 nm, higher = more signal;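 further: score merges 667 nm emission intensity and signal-to-noise per printed compound spot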
[11] = probe aXIP binding to arrayed compounds – biochemical, NeuroSMM set, 635/667 nm fluorescence, primary screen (AID 1119); details: small-molecule microarray, higher = more signal, called active from +8 up or from −8 down;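 further: probe is the protein aXip251-270 applied at 1 µg/mL to compound-printed slides; binding of probe to printed compounds measured as 667 nm fluorescence plus signal to noise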
[12] = probe aNOTCH3 binding on compound microarray – biochemical, small-molecule microarray, 635/667 nm fluorescence, primary screen (AID 1120); details: higher = more signal;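 further: probe is a biotin-tagged antibody raised against NOTCH3 rather than NOTCH3 protein; score merges spot fluorescence near 667 nm with spot signal to noise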
[13] = probe aNOTCH2 binding on compound microarray – biochemical, small-molecule microarray, 635/667 nm fluorescence, primary screen (AID 1121); details: higher = more signal;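 further: score merges feature fluorescence read at 667 nm with its signal to noise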
[14] = target: Carbonic anhydrase 2 (Homo sapiens) (UniProt P00918); test: compounds binding carbonic anhydrase 2 – biochemical, small-molecule microarray, Alexa647-labelled CAII, profiling panel (AID 1122); details: CAII-A647 binding fluorescence, higher = more signal
[15] = COS7 lysate on small-molecule microarray, probe aHis, 635 nm (AID 1123); details: COS7 cell lysate, fluorescence, higher = more signal;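 further: z-score combines 667nm fluorescence intensity with signal-to-noise per printed compound spot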
[16] = probe aLAP1 signal on lysate-treated microarray – cell lysate, small-molecule microarray, COS7 lysate, primary screen (AID 1124); details: probe aLAP1, fluorescence, higher = more signal;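 further: lysate comes from COS7 cells expressing LAP1 and is applied at 0.3 µg/mL; score merges spot fluorescence near 667 nm with signal-to-noise over triplicate slides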
Sam68 (KHDRBS1) = test: compounds binding KHDRBS1 protein – biochemical, small-molecule microarray, 635 nm fluorescence, primary screen (AID 1125); details: higher = more signal;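 further: score merges 667 nm channel intensity with signal to noise over triplicate slides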
[17] = test system: Chordin-like protein 2 (CHRDL2); test: compounds binding chordin-like 2 – biochemical, small-molecule microarray, 635 nm fluorescence, primary screen (AID 1126); details: fluorescence 635 nm, higher = more signal;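 further: printed compound slides probed with Chrdl2 protein at 4 µg/mL for 1 h at 4 C; score merges 667 nm emission intensity with signal to noise over three replicate slides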
[18] = target: Concanavalin-A (Canavalia ensiformis) (UniProt P02866); test: compounds binding concanavalin A lectin – biochemical, small-molecule microarray, Alexa647 label, 635 nm, artefact control for SMM control protein annotation, primary screen (AID 1127); details: ConA-A647 binding fluorescence, higher = more signal;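 further: z combines 667 nm emission intensity with signal-to-noise across three replicate slides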
Chain of Concanavalin-A (Canavalia ensiformis) (P02866 whole entry, looked up): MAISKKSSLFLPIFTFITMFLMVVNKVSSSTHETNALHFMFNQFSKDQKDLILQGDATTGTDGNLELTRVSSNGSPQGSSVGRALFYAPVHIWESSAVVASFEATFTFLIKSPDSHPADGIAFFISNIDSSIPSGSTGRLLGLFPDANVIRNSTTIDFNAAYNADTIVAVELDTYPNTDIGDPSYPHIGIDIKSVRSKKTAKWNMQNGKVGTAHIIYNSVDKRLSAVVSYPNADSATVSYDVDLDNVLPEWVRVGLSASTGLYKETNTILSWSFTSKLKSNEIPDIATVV

Chain of Albumin (Bos taurus) (P02769 whole entry, looked up): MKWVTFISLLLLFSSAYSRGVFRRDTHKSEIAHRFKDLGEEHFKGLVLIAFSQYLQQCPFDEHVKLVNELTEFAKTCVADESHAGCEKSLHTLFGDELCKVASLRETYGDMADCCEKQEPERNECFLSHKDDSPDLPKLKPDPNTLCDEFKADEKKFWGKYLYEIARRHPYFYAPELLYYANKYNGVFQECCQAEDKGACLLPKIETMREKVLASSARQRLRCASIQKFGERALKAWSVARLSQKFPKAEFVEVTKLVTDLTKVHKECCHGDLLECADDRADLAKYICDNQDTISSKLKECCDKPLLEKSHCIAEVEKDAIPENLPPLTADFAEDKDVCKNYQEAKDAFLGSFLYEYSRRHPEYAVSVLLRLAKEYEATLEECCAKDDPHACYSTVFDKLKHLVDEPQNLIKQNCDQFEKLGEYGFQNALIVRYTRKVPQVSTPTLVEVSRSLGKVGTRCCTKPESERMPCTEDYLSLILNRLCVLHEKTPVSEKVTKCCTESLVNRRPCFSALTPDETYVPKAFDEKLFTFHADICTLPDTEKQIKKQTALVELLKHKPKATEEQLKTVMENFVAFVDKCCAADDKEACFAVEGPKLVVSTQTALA
Chain of Left-right determination factor 2 (Homo sapiens) (O00292 whole entry, looked up): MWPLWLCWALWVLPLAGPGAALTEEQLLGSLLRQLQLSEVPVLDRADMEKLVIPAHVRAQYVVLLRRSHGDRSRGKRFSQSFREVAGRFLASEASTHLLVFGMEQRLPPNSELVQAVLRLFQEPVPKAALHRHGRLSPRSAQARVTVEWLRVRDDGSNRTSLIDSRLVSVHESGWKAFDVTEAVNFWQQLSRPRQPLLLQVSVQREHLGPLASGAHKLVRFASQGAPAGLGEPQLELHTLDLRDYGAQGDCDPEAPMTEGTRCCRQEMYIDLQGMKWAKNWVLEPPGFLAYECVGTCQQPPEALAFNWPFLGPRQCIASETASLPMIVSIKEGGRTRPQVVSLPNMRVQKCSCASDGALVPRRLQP
Chain of Torsin-1A-interacting protein 1 (Homo sapiens) (Q5JTV8 whole entry, looked up): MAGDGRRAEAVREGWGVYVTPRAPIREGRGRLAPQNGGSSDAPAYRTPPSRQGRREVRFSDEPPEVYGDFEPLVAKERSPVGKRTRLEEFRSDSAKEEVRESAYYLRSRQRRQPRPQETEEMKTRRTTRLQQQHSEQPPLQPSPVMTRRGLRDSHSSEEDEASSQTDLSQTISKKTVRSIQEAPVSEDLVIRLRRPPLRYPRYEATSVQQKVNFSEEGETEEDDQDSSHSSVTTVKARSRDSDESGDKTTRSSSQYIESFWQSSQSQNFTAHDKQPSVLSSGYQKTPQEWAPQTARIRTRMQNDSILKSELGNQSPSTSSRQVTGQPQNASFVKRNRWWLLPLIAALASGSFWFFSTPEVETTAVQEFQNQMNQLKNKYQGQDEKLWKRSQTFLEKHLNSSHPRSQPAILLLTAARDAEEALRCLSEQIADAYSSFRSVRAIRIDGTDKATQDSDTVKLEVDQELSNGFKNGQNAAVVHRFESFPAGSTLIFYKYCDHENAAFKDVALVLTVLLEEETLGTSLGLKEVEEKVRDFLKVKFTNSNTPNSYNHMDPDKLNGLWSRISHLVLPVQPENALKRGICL
Chain of Alpha-bungarotoxin (Bungarus multicinctus) (P60615 whole entry, looked up): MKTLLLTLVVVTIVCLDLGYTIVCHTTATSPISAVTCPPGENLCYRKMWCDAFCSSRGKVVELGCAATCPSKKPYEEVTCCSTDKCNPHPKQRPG

| SMILES | composite z-score [1] | z-score [2] | composite z-score [3] | composite z-score [4] | composite z-score [5] | composite z-score [6] | composite z-score [7] | composite z-score [8] | composite z-score [9] | composite z-score [10] | composite z-score (Albumin (Bos taurus)) | composite Z-score [11] | composite z-score [12] | composite z-score [13] | composite z-score [14] | composite z-score [15] | composite z-score [16] | composite z-score (Sam68 (KHDRBS1)) | composite z-score [17] | composite z-score [18] |
| --- | --- | --- | --- | --- | --- | --- | --- | --- | --- | --- | --- | --- | --- | --- | --- | --- | --- | --- | --- | --- |
| CN1CCC(CCCO)=CC1c1ccc(CN2CCCC2)cc1 (stereo not given) | 1.25 | -1.94 | 1.3 | -0.561 | -0.938 | 0.0215 | 0.441 | 0.215 | 1.49 | 1.34 | -0.225 | -0.554 (inactive) | 0.29 | 0.0088 | 0.665 | 1.46 | 0.714 | 1.32 | 1.5 | 0.776 |
| C[N+](C)(C)CCCCCCNC(=O)[C@H]1C[C@H]2C(=O)N3CCC[C@H]3C(=O)N2[C@H]1c1ccc(O)cc1 | 1.41 | 0.741 | 0.26 | 0.0573 | -0.965 | -0.178 | 0.0639 | -0.29 | 0.541 | -0.37 | -0.608 | 0.287 (inactive) | 0.0039 | -0.107 | 0.5 | 1.73 | -0.379 | 0.485 | 0.472 | 0.709 |
| COCCOC(=O)N1C(=O)[C@@]2(c3cc(C#CCCO)ccc31)[C@H](c1ccc(O)cc1)N1[C@H](c3ccccc3)[C@H](c3ccccc3)OC(=O)[C@H]1[C@@H]2C(N)=O | -0.0809 | -0.016 | -0.597 | -0.523 | 0.456 | -0.0118 | 0.0611 | 0.0157 | 0.393 | 0.755 | 0.136 | 0.257 (inactive) | -0.0967 | -0.0956 | 0.738 | 0.831 | 1.73 | 0.761 | -0.552 | 0.59 |
| O=c1cccc(CCc2ccccc2)o1 | 0.744 | 0.237 | 0.103 | -0.408 | -0.262 | -0.118 | 0.0952 | -0.0827 | -0.684 | 1.04 | -0.284 | 0.338 (inactive) | -0.301 | -0.0986 | 0.731 | 0.89 | -0.397 | 0.854 | 0.146 | 0.283 |
| CC1CC/C=C\[C@H]2OC34C=CCN(Cc5ccccc5)C(=O)[C@H]3N(CCCCCO)C(=O)[C@@H]4C2C(=O)O1 (stereo not given in full) | -0.853 | 0.28 | -0.918 | -0.457 | 0.163 | -0.0981 | -0.345 | -0.0704 | 1.04 | 1.39 | 0.363 | 0.815 (inactive) | -0.213 | -0.19 | 0.871 | -0.351 | 1.4 | -0.883 | -0.0737 | -0.811 |
| O=C1OCC=C[C@H]2OC34C=CCN(c5ccc6ccccc6c5)C(=O)[C@H]3N(CCCO)C(=O)[C@@H]4[C@@H]12 (stereo not given in full) | -0.522 | -0.805 | -0.842 | -0.0892 | 0.172 | -0.124 | -0.15 | 0.135 | 0.208 | -0.871 | 0.314 | 0.102 (inactive) | -0.256 | -0.07 | 0.709 | -0.559 | 1.26 | -1.39 | -0.824 | -0.223 |
| COCCOC(=O)N1C(=O)[C@@]2(c3cc(C#CCC(C(=O)OC)C(=O)OC)ccc31)[C@H](c1ccccc1OCCO)N1[C@H](c3ccccc3)[C@H](c3ccccc3)OC(=O)[C@H]1[C@@H]2C(N)=O | 0.22 | -2.2 | 0.32 | 1.25 | 0.648 | 0.027 | -0.0055 | 0.141 | 1.21 | 2.37 | 0.101 | -0.167 (inactive) | 0.173 | -0.0357 | 0.503 | 2.03 | 1.5 | 1.25 | 0.237 | 1.07 |
| C[C@]1(C(=O)NCc2ccccc2)c2ccccc2C(=O)N(Cc2ccc(OC(F)(F)F)cc2)[C@H]1c1ccc(CO)cc1 | 1.39 | 0.0711 | -0.579 | -0.119 | 0.122 | -0.0882 | -0.304 | -0.381 | 0.696 | -0.141 | -0.125 | 0.843 (inactive) | -0.211 | -0.103 | 0.681 | 1.78 | 0.107 | 0.426 | -0.256 | 0.592 |
| O=C1OCC=C[C@H]2OC34C=CCN(c5ccc(Cl)cc5)C(=O)[C@H]3N(CCCCCCO)C(=O)[C@@H]4[C@@H]12 (stereo not given in full) | -0.851 | -0.493 | -1.21 | -0.123 | 0.174 | -0.128 | 0.0062 | 0.46 | -0.143 | -1.34 | -0.95 | 0.276 (inactive) | -0.226 | -0.148 | 0.978 | 0.568 | 0.688 | -1.02 | -1.03 | -1.59 |
| [N-]=[N+]=NCc1ccccc1C[C@@]1(C(=O)N2CCOCC2)N=C(c2ccc(OCCCO)cc2)O[C@@H]1c1ccccc1CN=[N+]=[N-] | -0.422 | -2.43 | -0.269 | 2.2 | 1.06 | 0.324 | 0.167 | -0.434 | 1.27 | 2.21 | 0.922 | 0.696 (inactive) | 0.713 | 0.266 | 0.586 | 2.61 | 1.29 | 1.31 | -0.725 | 1.14 |
| C=CCNC(=O)[C@@H]1[C@H]2C(=O)O[C@H](c3ccccc3)[C@H](c3ccccc3)N2[C@H](c2ccccc2OCCO)[C@@]12C(=O)Nc1ccc(C#CC3=CCCCC3)cc12 | 1.41 | -3.27 | 0.604 | 1.09 | 0.17 | -0.0523 | 0.0611 | -0.278 | 0.668 | 1.24 | 0.482 | -0.224 (inactive) | 0.0105 | -0.0907 | 0.271 | 2.18 | 0.536 | 1.3 | 0.436 | 0.99 |
